{"source": "PubChem BioAssay AID1835", "about": "(Johns Hopkins Ion Channel Center, 2009)", "note": "The campaign covered roughly 2,400 compounds. About 750 (31%) were called active. This is one part of the list. Unmarked numbers belong to inactive results.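 Rule for the calls: active = median signal gain over dofetilide-blocked control wells reaching their mean plus 3 SD, so readout 1 at least 0; inactive = the rest.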", "data": [{"target": "Voltage-gated inwardly rectifying potassium channel KCNH2 (Homo sapiens) (UniProt Q12809)", "sequence (Q12809 whole entry, looked up)": "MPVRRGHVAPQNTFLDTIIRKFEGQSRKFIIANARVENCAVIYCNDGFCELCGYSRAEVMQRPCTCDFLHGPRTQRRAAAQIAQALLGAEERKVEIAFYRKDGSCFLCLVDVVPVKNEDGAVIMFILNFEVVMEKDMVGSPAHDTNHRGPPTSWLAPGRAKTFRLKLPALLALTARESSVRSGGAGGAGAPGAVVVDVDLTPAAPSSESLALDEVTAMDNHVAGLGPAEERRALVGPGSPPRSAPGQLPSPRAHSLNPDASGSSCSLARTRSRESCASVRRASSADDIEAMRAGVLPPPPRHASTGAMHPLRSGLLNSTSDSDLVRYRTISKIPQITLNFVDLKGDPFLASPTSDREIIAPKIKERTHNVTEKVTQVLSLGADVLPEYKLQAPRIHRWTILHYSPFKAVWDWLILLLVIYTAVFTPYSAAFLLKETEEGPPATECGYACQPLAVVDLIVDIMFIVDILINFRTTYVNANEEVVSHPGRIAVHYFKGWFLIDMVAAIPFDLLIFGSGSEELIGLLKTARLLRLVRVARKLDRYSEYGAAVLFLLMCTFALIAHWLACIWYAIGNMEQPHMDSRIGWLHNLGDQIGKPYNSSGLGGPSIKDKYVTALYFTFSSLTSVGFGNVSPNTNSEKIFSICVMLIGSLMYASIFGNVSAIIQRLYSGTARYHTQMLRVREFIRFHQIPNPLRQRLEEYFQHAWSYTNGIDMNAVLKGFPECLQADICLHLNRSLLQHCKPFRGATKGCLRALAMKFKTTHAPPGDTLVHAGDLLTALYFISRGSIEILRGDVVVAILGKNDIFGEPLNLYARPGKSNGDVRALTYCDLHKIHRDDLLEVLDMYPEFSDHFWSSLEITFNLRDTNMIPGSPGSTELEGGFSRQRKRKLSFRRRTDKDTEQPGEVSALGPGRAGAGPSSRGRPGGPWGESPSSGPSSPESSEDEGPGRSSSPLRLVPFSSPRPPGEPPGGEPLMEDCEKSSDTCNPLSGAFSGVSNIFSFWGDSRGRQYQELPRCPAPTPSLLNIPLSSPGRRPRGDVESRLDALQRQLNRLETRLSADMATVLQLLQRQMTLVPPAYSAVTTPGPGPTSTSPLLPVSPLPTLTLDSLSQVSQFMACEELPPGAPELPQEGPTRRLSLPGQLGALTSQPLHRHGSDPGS", "experiment": "hERG protection against dofetilide inhibition, confirmation, cell-based, thallium flux, duplicate retest, dofetilide IC70 (AID 1835)", "conditions": "hERG cell line, FluxOR thallium flux, dofetilide-blocked; at 10 µM; active compounds read high", "values": [{"smiles": "O=C(NCc1cccnc1)Nc1ccc2c(c1)OCO2", "activity increase over dofetilide control, less the hit threshold": "-19%"}, {"smiles": "Cc1ccc(/C(O)=C2\\C(=O)C(=O)N(Cc3cccnc3)C2c2ccccc2[N+](=O)[O-])cc1", "note": "(stereo not given)", "activity increase over dofetilide control, less the hit threshold": "-26%"}, {"smiles": "O=C1c2ccccc2NC(c2ccc(Br)s2)N1O", "note": "(stereo not given)", "activity increase over dofetilide control, less the hit threshold": "41% (active)"}, {"smiles": "COc1ccc(CCNC(=O)Cn2c(=O)n(-c3ccc(F)cc3)c(=O)c3sccc32)cc1OC", "activity increase over dofetilide control, less the hit threshold": "-10%"}, {"smiles": "CCOc1cc(Br)c(C(=O)O)cc1OC", "activity increase over dofetilide control, less the hit threshold": "-17%"}, {"smiles": "S=c1[nH]c(-c2ccc(Cl)cc2)cs1", "activity increase over dofetilide control, less the hit threshold": "136% (active)"}, {"smiles": "C/C(=N\\NC(=O)c1cc2ccccc2cc1O)c1ccc(C)o1", "activity increase over dofetilide control, less the hit threshold": "50% (active)"}, {"smiles": "CCOC(=O)NC(=S)Nc1ccc(C(C)(C)C)cc1", "activity increase over dofetilide control, less the hit threshold": "3% (active)"}, {"smiles": "S=c1nc(Cc2ccc(Cl)cc2)[nH]c2ccccc12", "activity increase over dofetilide control, less the hit threshold": "90% (active)"}, {"smiles": "COc1ccc(NC(=S)NC(NC(=O)c2cccc3ccccc23)C(Cl)(Cl)Cl)c([N+](=O)[O-])c1", "note": "(stereo not given)", "activity increase over dofetilide control, less the hit threshold": "-23%"}, {"smiles": "O=C(NC(=S)N1CCN(c2c(Cl)cccc2[N+](=O)[O-])CC1)c1cccs1", "activity increase over dofetilide control, less the hit threshold": "2% (active)"}, {"smiles": "C/C(=N\\NC(=S)Nc1c(C)cccc1C)c1cc2ccccc2o1", "activity increase over dofetilide control, less the hit threshold": "-5%"}, {"smiles": "CCN(/N=C/c1ccc(Cl)cc1)c1cc(=O)n(C)c(=O)[nH]1", "activity increase over dofetilide control, less the hit threshold": "-20%"}, {"smiles": "O=C(/C=C/Nc1ccc(F)c(F)c1)c1cccs1", "activity increase over dofetilide control, less the hit threshold": "-18%"}, {"smiles": "CSc1nc(=S)cc(C)[nH]1", "activity increase over dofetilide control, less the hit threshold": "5% (active)"}, {"smiles": "O=c1[nH]c(=O)n(CCc2ccc(F)cc2)c(O)c1C=NCc1ccc2c(c1)OCO2", "activity increase over dofetilide control, less the hit threshold": "-26%"}, {"smiles": "S=c1[nH]nc(-c2ccccn2)n1/N=C/c1ccc(-c2ccccc2Br)o1", "activity increase over dofetilide control, less the hit threshold": "-16%"}, {"smiles": "CNC(=O)c1[nH]cnc1C(=O)Nc1ccccn1", "activity increase over dofetilide control, less the hit threshold": "-18%"}, {"smiles": "CCOc1cc(N2CCOCC2)c(OCC)cc1NC(=O)Cn1nc(C)c([N+](=O)[O-])c1C", "activity increase over dofetilide control, less the hit threshold": "16% (active)"}, {"smiles": "CC1CCCC(C)N1S(=O)(=O)c1ccc(NC(=O)CCn2cnc3ccccc3c2=O)cc1", "note": "(stereo not given)", "activity increase over dofetilide control, less the hit threshold": "-12%"}, {"smiles": "CCC(C)c1ccccc1NC(=S)NC(=O)c1ccco1", "note": "(stereo not given)", "activity increase over dofetilide control, less the hit threshold": "69% (active)"}, {"smiles": "O=C(c1ccc(C(F)(F)F)cc1)C1CCCN(C(=O)CCc2ccncc2)C1", "note": "(stereo not given)", "activity increase over dofetilide control, less the hit threshold": "-7%"}, {"smiles": "Cc1ccc2[nH]cc(CCNC(=O)/C=C/c3ccco3)c2c1", "activity increase over dofetilide control, less the hit threshold": "-14%"}, {"smiles": "CC(C)(C)c1cc(-c2n[nH]c(=S)n2-c2ccccc2F)n[nH]1", "activity increase over dofetilide control, less the hit threshold": "7% (active)"}, {"smiles": "CC(C)(C)c1csc(NNC(=O)c2ccc(Cl)cc2)n1", "activity increase over dofetilide control, less the hit threshold": "-3%"}, {"smiles": "CC12CCC(C(=O)OC3CCCCC3)(OC1=O)C2(C)C", "note": "(stereo not given)", "activity increase over dofetilide control, less the hit threshold": "-17%"}, {"smiles": "Cc1ccc2c(Cl)cc(Cl)c(OCC(=O)NC3CCS(=O)(=O)C3)c2n1", "note": "(stereo not given)", "activity increase over dofetilide control, less the hit threshold": "-15%"}, {"smiles": "C=C(C)CNC(=S)NN=C1c2ccccc2-c2ccccc21", "activity increase over dofetilide control, less the hit threshold": "15% (active)"}, {"smiles": "CC(C)Cc1nnc(NC(=O)Cc2ccccc2[N+](=O)[O-])s1", "activity increase over dofetilide control, less the hit threshold": "-5%"}, {"smiles": "CN1C(=O)NC(c2cccc([N+](=O)[O-])c2)C2=C1CC(C)(C)CC2=O", "note": "(stereo not given)", "activity increase over dofetilide control, less the hit threshold": "-14%"}, {"smiles": "Cc1cc(C(=O)CCC(=O)NC(C)c2ccc(S(N)(=O)=O)cc2)c(C)s1", "note": "(stereo not given)", "activity increase over dofetilide control, less the hit threshold": "-15%"}, {"smiles": "O=C1C=C(c2ccccc2)OC(=O)C1C(=O)c1ccccc1", "note": "(stereo not given)", "activity increase over dofetilide control, less the hit threshold": "-4%"}, {"smiles": "S=c1[nH]nc(CSc2nc3ccccc3s2)n1C1CCCCC1", "activity increase over dofetilide control, less the hit threshold": "5% (active)"}, {"smiles": "S=c1nc(C2CCCCC2)[nH]c2ccccc12", "activity increase over dofetilide control, less the hit threshold": "4% (active)"}, {"smiles": "COc1ccc(S(=O)(=O)n2nc(C)c(S(=O)(=O)N3CCOCC3)c2C)cc1OC", "activity increase over dofetilide control, less the hit threshold": "-10%"}, {"smiles": "COc1ccc(C2/C(=C(/O)c3ccc(Br)cc3)C(=O)C(=O)N2C)cc1", "note": "(stereo not given)", "activity increase over dofetilide control, less the hit threshold": "-7%"}, {"smiles": "CCN(CC)C(=O)CN1C(=O)c2cccc3cccc(c23)C1=O", "activity increase over dofetilide control, less the hit threshold": "-15%"}, {"smiles": "O=C(CCSc1ccc(Br)cc1)c1ccc(O)cc1", "activity increase over dofetilide control, less the hit threshold": "2% (active)"}, {"smiles": "CCOC(=O)c1ccc(Oc2cc(C)nc(SC)n2)cc1", "activity increase over dofetilide control, less the hit threshold": "10% (active)"}, {"smiles": "S=C(N/N=C/c1cccc2ccccc12)Nc1cccc(Cl)c1", "activity increase over dofetilide control, less the hit threshold": "-8%"}, {"smiles": "COc1ccc(-n2c(SCc3ccccn3)nc3c(c2=O)SCC3)cc1OC", "activity increase over dofetilide control, less the hit threshold": "3% (active)"}, {"smiles": "CC(C)c1ccc(NC(=O)C2CC3CCC2C3)cc1", "note": "(stereo not given)", "activity increase over dofetilide control, less the hit threshold": "-10%"}, {"smiles": "CCOc1ccc(CC(C(N)=O)C(N)=O)cc1", "activity increase over dofetilide control, less the hit threshold": "-12%"}, {"smiles": "COc1ccc(CC(=O)Nc2ccc(-c3noc(-c4ccccc4OC)n3)cc2)cc1", "activity increase over dofetilide control, less the hit threshold": "-18%"}, {"smiles": "CCOC(=O)c1c(NS(=O)(=O)Cc2ccccc2)sc2c1CCCC2", "activity increase over dofetilide control, less the hit threshold": "69% (active)"}, {"smiles": "CCOC(=O)c1cccc(C(=O)Nc2nc3ccc(OC)cc3s2)n1", "activity increase over dofetilide control, less the hit threshold": "-14%"}, {"smiles": "CCOC(=O)c1sc2nc(C)nc(SCC(=O)N(C)C3CCS(=O)(=O)C3)c2c1C", "note": "(stereo not given)", "activity increase over dofetilide control, less the hit threshold": "-6%"}, {"smiles": "Cc1ccc2[nH]c(=O)c(C(c3nnnn3C3CCCC3)N3CCCc4ccccc43)cc2c1", "note": "(stereo not given)", "activity increase over dofetilide control, less the hit threshold": "-4%"}, {"smiles": "CCOC(=O)N1CCN(C(=O)CSc2nnc(-c3ccccc3OC)o2)CC1", "activity increase over dofetilide control, less the hit threshold": "-8%"}, {"smiles": "CCCNC(=O)CN1C(=O)NC(Cc2c[nH]c3ccccc23)C1=O", "note": "(stereo not given)", "activity increase over dofetilide control, less the hit threshold": "-22%"}, {"smiles": "Cc1ccc(-c2csc3nc[nH]c(=S)c23)cc1C", "activity increase over dofetilide control, less the hit threshold": "36% (active)"}, {"smiles": "CC(C)c1ccc(CNc2nc3nc4c(c(=O)n3[nH]2)CCC4)cc1", "activity increase over dofetilide control, less the hit threshold": "-6%"}, {"smiles": "Cn1cc([N+](=O)[O-])c(C(=O)N/N=C\\c2c[nH]c3ccccc23)n1", "activity increase over dofetilide control, less the hit threshold": "-7%"}, {"smiles": "Cn1ccnc1C(O)c1cccc(OCc2ccccc2)c1", "note": "(stereo not given)", "activity increase over dofetilide control, less the hit threshold": "-10%"}, {"smiles": "CCOC(=O)c1c(C)[nH]c(C)c1S(=O)(=O)N1CCCCC1", "activity increase over dofetilide control, less the hit threshold": "4% (active)"}, {"smiles": "O=C(COc1coc(CN2CCc3ccccc3C2)cc1=O)Nc1cccc(Cl)c1", "activity increase over dofetilide control, less the hit threshold": "-17%"}, {"smiles": "CCOC(=O)c1[nH]c(=O)[nH]c1COC(=O)c1cc2ccccc2o1", "activity increase over dofetilide control, less the hit threshold": "-2%"}, {"smiles": "CCCCc1c(C)[nH]c(C(=O)OCC)c1C", "activity increase over dofetilide control, less the hit threshold": "-14%"}, {"smiles": "CCCN(CC(=O)Nc1ccccc1C)C(=O)CCl", "activity increase over dofetilide control, less the hit threshold": "-13%"}, {"smiles": "CCC(Cc1ccccc1)n1c(=S)[nH]c2ccccc2c1=O", "note": "(stereo not given)", "activity increase over dofetilide control, less the hit threshold": "4% (active)"}, {"smiles": "Cc1ccc(Cn2c(O)c(N=NC(=S)Nc3ccccc3F)c3ccccc32)cc1", "activity increase over dofetilide control, less the hit threshold": "-13%"}, {"smiles": "Cc1cc(NC(=O)/C(C#N)=C/c2ccco2)n(-c2ccccc2)n1", "activity increase over dofetilide control, less the hit threshold": "-12%"}, {"smiles": "C=C(C)Cc1c(C)nc(-c2ccccc2)[nH]c1=O", "activity increase over dofetilide control, less the hit threshold": "-19%"}, {"smiles": "CC(C1CC2CCC1C2)n1c(-c2cccs2)n[nH]c1=S", "note": "(stereo not given)", "activity increase over dofetilide control, less the hit threshold": "-4%"}, {"smiles": "CCc1cccc(C)c1NC(=O)Cc1ccsc1", "activity increase over dofetilide control, less the hit threshold": "-12%"}, {"smiles": "CCCCNC(=O)CC(NS(=O)(=O)c1ccc(C)cc1)c1ccco1", "note": "(stereo not given)", "activity increase over dofetilide control, less the hit threshold": "-13%"}, {"smiles": "O=c1c([N+](=O)[O-])c(N2CCCCC2)c2ccccc2n1-c1ccccc1", "activity increase over dofetilide control, less the hit threshold": "-18%"}, {"smiles": "O=C(NC(=S)N(CCCCO)C1CCCCC1)c1sc2ccccc2c1Cl", "activity increase over dofetilide control, less the hit threshold": "29% (active)"}, {"smiles": "CCC1=NN(C(=O)c2ccc(Cl)cc2)C(O)(c2ccccc2)C1", "note": "(stereo not given)", "activity increase over dofetilide control, less the hit threshold": "-24%"}, {"smiles": "O=C(CSc1nc2ccccc2o1)NCc1n[nH]c(=O)c2ccccc12", "activity increase over dofetilide control, less the hit threshold": "-4%"}]}]}
